PubChem BioAssay (NCATS)
A number with no mark means an inactive call. Results filed as inconclusive are left out. A call without a number means that no potency is given here. Activity calls are given as the source filed them. Unless noted, the call rests on the fitted dose curve; in most records, active means well fitted curve in the direction sought with a large enough effect; inconclusive means small, poorly fitted or top-dose-only effect, or another doubt; inactive means no such curve, though single readings can be large; an effect the other way counts as inactive or inconclusive.

Assays:
[1] = molecular target: Cytochrome P450 1A2 (Homo sapiens) (UniProt P05177); assay: p450-cyp1a2 (AID 410; calls by dose curve; further: potency means the concentration at half of the fitted maximal effect)
Cytochrome P450 1A2 (Homo sapiens), sequence (P05177 whole entry, looked up): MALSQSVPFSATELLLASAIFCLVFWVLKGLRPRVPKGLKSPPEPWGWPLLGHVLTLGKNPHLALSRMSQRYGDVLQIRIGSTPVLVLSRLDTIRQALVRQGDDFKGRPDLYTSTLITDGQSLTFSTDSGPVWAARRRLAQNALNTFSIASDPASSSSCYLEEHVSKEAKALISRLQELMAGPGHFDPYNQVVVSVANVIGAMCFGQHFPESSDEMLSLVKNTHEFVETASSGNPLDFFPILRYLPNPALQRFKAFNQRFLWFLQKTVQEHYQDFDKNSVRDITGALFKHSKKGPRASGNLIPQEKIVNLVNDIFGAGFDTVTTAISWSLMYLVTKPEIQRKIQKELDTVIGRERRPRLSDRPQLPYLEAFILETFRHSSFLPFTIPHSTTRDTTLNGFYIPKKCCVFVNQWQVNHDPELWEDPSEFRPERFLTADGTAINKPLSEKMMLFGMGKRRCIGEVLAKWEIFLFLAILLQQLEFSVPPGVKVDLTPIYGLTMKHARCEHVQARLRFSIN
In short: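 O-Demethylation of luciferin 6' methyl ether by human CYP1A2 is monitored as luciferase luminescence. Substrate sits at Km (100uM); enzyme is 20nM. Values are scaled to 57 uM furafylline as maximal inhibition.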

[2] = molecular target: Glucocorticoid receptor (Homo sapiens) (UniProt P04150); assay: GR-EFC Redistribution (AID 451; calls by dose curve; further: potency means the concentration at half of the fitted maximal effect); conditions: CHO-K1 GR-EFC translocation, beta-gal luminescence, 2 h
Glucocorticoid receptor (Homo sapiens), sequence (P04150 whole entry, looked up, the tested form may be a part): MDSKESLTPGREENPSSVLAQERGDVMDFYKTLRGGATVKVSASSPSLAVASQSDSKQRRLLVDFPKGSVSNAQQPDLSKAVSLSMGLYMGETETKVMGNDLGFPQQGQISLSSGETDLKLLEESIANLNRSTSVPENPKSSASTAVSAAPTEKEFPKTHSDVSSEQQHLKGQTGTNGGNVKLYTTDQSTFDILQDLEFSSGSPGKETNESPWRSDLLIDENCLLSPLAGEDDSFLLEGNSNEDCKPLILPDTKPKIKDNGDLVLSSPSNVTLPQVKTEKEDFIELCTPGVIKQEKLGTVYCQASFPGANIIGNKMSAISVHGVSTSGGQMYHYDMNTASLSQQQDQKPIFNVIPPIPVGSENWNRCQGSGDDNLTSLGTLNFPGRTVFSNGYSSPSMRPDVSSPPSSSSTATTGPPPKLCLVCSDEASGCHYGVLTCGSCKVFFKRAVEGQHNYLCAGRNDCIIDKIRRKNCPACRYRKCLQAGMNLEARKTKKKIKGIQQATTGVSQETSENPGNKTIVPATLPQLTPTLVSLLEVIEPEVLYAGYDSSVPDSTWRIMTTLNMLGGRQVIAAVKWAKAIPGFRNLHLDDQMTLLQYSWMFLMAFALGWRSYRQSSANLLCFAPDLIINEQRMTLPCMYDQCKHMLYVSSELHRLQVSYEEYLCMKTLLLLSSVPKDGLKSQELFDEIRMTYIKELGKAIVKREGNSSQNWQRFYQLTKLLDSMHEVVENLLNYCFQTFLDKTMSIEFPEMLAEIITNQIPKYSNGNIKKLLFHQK
In short: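 CHO-K1 cells stably expressing nuclear-localized β-gal enzyme acceptor and GR fused C-terminally to the enzyme donor fragment; ligand-driven nuclear translocation restores β-gal by complementation. Compounds titrated up to 46 uM final, 2 h at 37 °C; luminescence read.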

[3] = molecular target: Mitogen-activated protein kinase 10 (Mus musculus) (UniProt Q61831); assay: JNK3 AlphaScreen Assay (AID 530; active means well fitted curve in either direction with a large enough effect, not every such curve was filed as active;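 further: kinase came from lysate of stimulated human HepG2 cells; signal reports phosphorylation of biotinylated GST-cJun 1-79 at Ser73 with 10 µM ATP; series mostly up to about 57 µM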)
In short: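 Phosphorylation of biotinylated GST-cJun(1-79) at Ser73 is measured by AlphaScreen proximity luminescence. Enzyme is JNK3 in HepG2 lysates activated with interleukin-1beta and tumor necrosis factor alpha; ATP is 10 uM final.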

[4] = molecular target: 3',5'-cyclic-AMP phosphodiesterase 4B (Homo sapiens) (UniProt Q07343); assay: qHTS Assay for Inhibitors of PDE-IV (AID 607; active means well fitted activation curve with a large enough effect in the main read-out, with a control signal flat, not every such curve was filed as active)
3',5'-cyclic-AMP phosphodiesterase 4B (Homo sapiens), sequence (Q07343 whole entry, looked up): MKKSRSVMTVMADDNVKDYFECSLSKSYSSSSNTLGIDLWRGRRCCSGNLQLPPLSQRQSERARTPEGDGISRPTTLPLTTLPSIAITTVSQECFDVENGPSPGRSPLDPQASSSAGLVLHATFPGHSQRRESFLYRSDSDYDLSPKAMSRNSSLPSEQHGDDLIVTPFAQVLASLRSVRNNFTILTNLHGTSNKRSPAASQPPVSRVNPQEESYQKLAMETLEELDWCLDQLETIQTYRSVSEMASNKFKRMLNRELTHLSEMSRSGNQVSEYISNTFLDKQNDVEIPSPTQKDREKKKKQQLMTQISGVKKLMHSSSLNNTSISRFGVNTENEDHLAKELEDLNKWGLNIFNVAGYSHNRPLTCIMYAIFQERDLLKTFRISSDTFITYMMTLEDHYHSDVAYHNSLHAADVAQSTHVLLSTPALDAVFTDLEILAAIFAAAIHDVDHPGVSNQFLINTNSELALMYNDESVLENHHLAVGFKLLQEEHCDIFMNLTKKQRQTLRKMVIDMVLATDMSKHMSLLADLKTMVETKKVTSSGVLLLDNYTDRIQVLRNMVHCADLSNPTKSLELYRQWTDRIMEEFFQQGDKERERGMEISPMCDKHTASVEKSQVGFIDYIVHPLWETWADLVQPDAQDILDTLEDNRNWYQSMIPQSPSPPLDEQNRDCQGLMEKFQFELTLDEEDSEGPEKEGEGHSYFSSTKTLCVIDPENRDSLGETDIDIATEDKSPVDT
In short: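 Live HEK293 cells with a modified cyclic nucleotide-gated (CNG) channel report intracellular cAMP via membrane-potential dye fluorescence (ex 535/em 590 nm). Endogenous PDE-IV was targeted. Compounds were tested at up to 22.9 uM final; RO 20-1724 100 uM served as control.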

[5] = molecular target: Cytochrome P450 2C9 (Homo sapiens) (UniProt P11712); assay: qHTS Assay for Inhibitors and Substrates of Cytochrome P450 2C9 (AID 883); further: nearly all actives have a fitted effect of over 60% in size; further: potency means the concentration at half of the fitted maximal effect
Cytochrome P450 2C9 (Homo sapiens), sequence (P11712 whole entry, looked up): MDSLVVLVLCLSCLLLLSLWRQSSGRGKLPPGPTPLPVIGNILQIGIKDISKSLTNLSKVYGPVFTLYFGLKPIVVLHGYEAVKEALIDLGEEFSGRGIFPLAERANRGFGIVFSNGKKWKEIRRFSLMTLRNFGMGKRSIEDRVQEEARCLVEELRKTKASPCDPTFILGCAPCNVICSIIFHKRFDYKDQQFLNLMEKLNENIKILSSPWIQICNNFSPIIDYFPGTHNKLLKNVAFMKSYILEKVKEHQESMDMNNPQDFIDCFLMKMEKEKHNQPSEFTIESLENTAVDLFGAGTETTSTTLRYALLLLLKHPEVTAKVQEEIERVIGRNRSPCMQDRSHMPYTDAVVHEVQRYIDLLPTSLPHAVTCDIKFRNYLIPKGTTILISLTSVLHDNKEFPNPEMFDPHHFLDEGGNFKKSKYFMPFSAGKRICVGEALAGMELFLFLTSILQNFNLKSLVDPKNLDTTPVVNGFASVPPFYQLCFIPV
In short: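 Human CYP2C9 (10nM) hydroxylated Luciferin-H (100uM, at its KM) to luciferin in 25mM KPO4. Compound was preincubated 10 min at 37C, then NADPH regeneration started a 60 min reaction at 37C. Luminescence was read after detection reagent, normalized to 57uM sulphaphenazole.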

[6] = molecular target: Cytochrome P450 2D6 (Homo sapiens) (UniProt P10635); assay: qHTS Assay for Inhibitors and Substrates of Cytochrome P450 2D6 (AID 891); further: nearly all actives have a fitted effect of over 60% in size; further: potency means the concentration at half of the fitted maximal effect
Cytochrome P450 2D6 (Homo sapiens), sequence (P10635 whole entry, looked up): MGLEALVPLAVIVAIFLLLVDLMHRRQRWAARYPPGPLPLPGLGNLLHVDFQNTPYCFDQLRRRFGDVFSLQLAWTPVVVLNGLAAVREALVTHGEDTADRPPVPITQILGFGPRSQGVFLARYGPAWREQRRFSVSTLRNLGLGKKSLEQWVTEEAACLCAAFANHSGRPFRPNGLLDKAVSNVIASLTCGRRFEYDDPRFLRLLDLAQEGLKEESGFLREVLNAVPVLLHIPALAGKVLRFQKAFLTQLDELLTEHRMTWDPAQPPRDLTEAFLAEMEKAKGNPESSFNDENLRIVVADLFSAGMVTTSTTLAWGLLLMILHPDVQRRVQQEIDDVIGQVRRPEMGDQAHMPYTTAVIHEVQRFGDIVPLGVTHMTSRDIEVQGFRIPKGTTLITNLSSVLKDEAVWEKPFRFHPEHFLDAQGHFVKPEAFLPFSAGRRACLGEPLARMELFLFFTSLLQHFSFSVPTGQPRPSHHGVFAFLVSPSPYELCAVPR
In short: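 Luminescent read-out of luciferin formed by 5 nM human CYP2D6 demethylating 30 uM Luciferin-ME EGE (Km level) over 60 min at room temperature after NADPH regeneration addition. Data normalized to full inhibition by 1.43 uM quinidine.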

[7] = molecular target: Cytochrome P450 2C19 (Homo sapiens) (UniProt P33261); assay: qHTS Assay for Inhibitors and Substrates of Cytochrome P450 2C19 (AID 899); further: nearly all actives have a fitted effect of over 60% in size; further: potency means the concentration at half of the fitted maximal effect
Cytochrome P450 2C19 (Homo sapiens), sequence (P33261 whole entry, looked up): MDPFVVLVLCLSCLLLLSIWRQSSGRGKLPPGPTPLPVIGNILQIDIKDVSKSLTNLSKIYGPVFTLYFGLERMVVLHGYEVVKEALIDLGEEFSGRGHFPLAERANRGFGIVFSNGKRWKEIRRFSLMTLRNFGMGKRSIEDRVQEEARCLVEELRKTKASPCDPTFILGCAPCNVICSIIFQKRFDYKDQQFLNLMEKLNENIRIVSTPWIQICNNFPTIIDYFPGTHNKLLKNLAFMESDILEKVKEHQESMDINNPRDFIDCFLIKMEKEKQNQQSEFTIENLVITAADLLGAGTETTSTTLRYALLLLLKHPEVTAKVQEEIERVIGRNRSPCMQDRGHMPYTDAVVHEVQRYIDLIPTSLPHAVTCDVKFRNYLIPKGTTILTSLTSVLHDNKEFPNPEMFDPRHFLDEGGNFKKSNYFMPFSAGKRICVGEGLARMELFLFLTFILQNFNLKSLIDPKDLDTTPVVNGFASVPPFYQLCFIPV
In short: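 Human CYP2C19 (5nM) with Luciferin-H EGE at 10uM (its KM) in 50mM KPO4 was preincubated with compound for 10 min at 37C. NADPH regeneration started a 60 min 37C reaction. Luciferin was read by luminescence, normalized to 57uM ketoconazole.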

[8] = molecular target: Glucocorticoid receptor (Homo sapiens) (UniProt P04150); assay: GR-GFP Redistribution (AID 450;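 active means compounds whose dose series gives a full or clear partial fitted curve of increased nuclear translocation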; further: potency means the concentration at half of the fitted maximal effect)
[9] = molecular target: Cytochrome P450 3A4 (Homo sapiens) (UniProt P08684); assay: qHTS Assay for Inhibitors and Substrates of Cytochrome P450 3A4 (AID 884); further: potency means the concentration at half of the fitted maximal effect; nearly all actives have a fitted effect of over 50% in size
Cytochrome P450 3A4 (Homo sapiens), sequence (P08684 whole entry, looked up): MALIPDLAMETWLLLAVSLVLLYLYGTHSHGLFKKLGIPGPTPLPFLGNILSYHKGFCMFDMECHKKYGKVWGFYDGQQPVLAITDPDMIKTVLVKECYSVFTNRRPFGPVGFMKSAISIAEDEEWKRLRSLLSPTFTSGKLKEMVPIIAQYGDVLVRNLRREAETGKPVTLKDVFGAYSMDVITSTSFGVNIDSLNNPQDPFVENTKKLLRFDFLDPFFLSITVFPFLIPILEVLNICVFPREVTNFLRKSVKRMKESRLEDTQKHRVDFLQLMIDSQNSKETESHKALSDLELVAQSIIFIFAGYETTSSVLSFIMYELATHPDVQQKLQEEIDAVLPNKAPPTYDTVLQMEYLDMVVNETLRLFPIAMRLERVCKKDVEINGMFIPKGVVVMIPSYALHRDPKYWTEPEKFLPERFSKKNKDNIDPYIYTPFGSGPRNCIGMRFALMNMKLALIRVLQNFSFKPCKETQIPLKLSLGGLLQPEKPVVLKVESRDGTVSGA
In short: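 Luminescent readout of luciferin produced by CYP3A4 (20 nM) dealkylation of Luciferin-PPXE, 25 uM (its KM). NADPH-driven reaction ran 60 min at RT after 10 min compound preincubation; data scaled to 57 uM ketoconazole as 100% inhibition.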

[10] = molecular target: Cytochrome P450 3A4 (Homo sapiens) (UniProt P08684); assay: qHTS Assay for Activators of Cytochrome P450 3A4 (AID 885); further: nearly all actives have a fitted effect of over 65% in size
In short: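 Using 20nM recombinant human CYP3A4 in potassium phosphate (200mM), substrate Luciferin-PPXE at 25uM, luminescent luciferin detection followed a 60-min RT NADPH reaction; data scaled to 57 uM ketoconazole.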

[11] = molecular target: DNA dC->dU-editing enzyme APOBEC-3G (Homo sapiens) (UniProt Q9HC16); assay: qHTS for inhibitors of Vif-A3G interactions: Validation (AID 588379)
DNA dC->dU-editing enzyme APOBEC-3G (Homo sapiens), sequence (Q9HC16 whole entry, looked up): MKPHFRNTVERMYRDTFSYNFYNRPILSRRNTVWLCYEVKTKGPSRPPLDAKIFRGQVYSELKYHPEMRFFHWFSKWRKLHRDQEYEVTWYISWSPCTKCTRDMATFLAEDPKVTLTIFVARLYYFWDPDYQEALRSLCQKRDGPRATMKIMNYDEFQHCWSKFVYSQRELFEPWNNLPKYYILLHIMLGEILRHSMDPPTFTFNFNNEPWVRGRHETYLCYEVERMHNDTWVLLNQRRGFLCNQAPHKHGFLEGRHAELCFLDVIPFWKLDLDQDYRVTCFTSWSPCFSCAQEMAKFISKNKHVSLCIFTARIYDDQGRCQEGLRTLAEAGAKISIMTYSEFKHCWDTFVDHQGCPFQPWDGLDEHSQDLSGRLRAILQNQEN
In short: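 Yellow fluorescence (Ex 488, Em 500-530) of Vif-coexpressing HeLa A3G-eYFP cells, scanned by Acumen cytometer, reports blocked A3G degradation. Cells plated at 700/well overnight at 37 deg C before compound addition, then a further overnight compound incubation at 37 deg C.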

Compound	Potency [1]	Potency [2]	Potency [3]	Potency [4]	Potency [5]	Potency [6]	Potency [7]	Potency [8]	Potency [9]	Potency [10]	outcome [11]
CC(C)[C@@H](CC(=O)N[C@@H]1CCNC[C@H]1C(=O)N[C@H](CC(=O)N[C@@H](CCC(=O)O)CC(=O)O)Cc1ccccc1)NC(=O)C[C@H](CO)NC(=O)[C@@H]1CCCC[C@H]1N	inactive	> 46 µM	inactive	inactive	inactive	inactive	inactive	–	–	–	–
CC(C)C[C@@H](CC(=O)N[C@H](CC(=O)N[C@@H]1CCCC[C@H]1C(=O)N[C@H](CC(=O)N[C@@H](CCC(=O)O)CC(=O)O)Cc1c[nH]c2ccccc12)C(C)C)NC(=O)[C@@H]1CCCC[C@H]1N	inactive	> 46 µM	inactive	inactive	inactive	inactive	inactive	–	–	–	–
CC(C)C[C@@H](CC(=O)N[C@@H](CCC(=O)O)CC(=O)O)NC(=O)[C@@H]1CNCC[C@H]1NC(=O)C[C@H](CCCN)NC(=O)C[C@H](Cc1c[nH]c2ccccc12)NC(=O)[C@@H]1CNCC[C@H]1N	inactive	> 46 µM	inactive	inactive	inactive	inactive	inactive	–	–	–	–
CC(C)[C@@H](CC(=O)N[C@@H]1CCCC[C@H]1C(=O)N[C@H](CC(=O)N[C@@H](CCC(=O)O)CC(=O)O)Cc1c[nH]c2ccccc12)NC(=O)C[C@H](CO)NC(=O)[C@@H]1CCCC[C@H]1N	inactive	> 46 µM	inactive	inactive	inactive	–	inactive	–	–	–	–
CC(C)[C@@H](CC(=O)N[C@@H]1CCNC[C@H]1C(=O)N[C@H](CC(=O)N[C@@H](CCC(=O)O)CC(=O)O)Cc1c[nH]c2ccccc12)NC(=O)C[C@H](Cc1ccccc1)NC(=O)[C@@H]1CNCC[C@H]1N	31.6 µM (active)	> 46 µM	inactive	inactive	inactive	inactive	inactive	–	–	–	–
CC(C)[C@@H](CC(=O)N[C@@H]1CCNC[C@H]1C(=O)N[C@H](CC(=O)N[C@@H](CCC(=O)O)CC(=O)O)Cc1ccccc1)NC(=O)C[C@H](Cc1ccccc1)NC(=O)[C@@H]1CNCC[C@H]1N	15.8 µM (active)	> 46 µM	inactive	inactive	inactive	inactive	inactive	–	–	–	–
C=C1CC[C@H]2C(C)(C)[C@H](O)CC[C@]2(C)[C@@H]1COc1ccc2ccc(=O)oc2c1	31.6 µM (active)	–	inactive	–	3.98 µM (active)	inactive	6.31 µM (active)	> 46 µM	–	–	–
CC(C)C[C@@H](CC(=O)N[C@@H](CCC(=O)O)CC(=O)O)NC(=O)[C@@H]1CCCC[C@H]1NC(=O)C[C@@H](NC(=O)C[C@H](Cc1ccccc1)NC(=O)[C@@H]1CCCC[C@H]1N)C(C)C	inactive	> 46 µM	inactive	inactive	inactive	inactive	inactive	–	–	–	–
C/C(=C\COc1cc(=O)[nH]c2ccccc12)CC[C@@H](O)C(C)(C)O	20 µM (active)	–	inactive	inactive	inactive	inactive	inactive	> 46 µM	–	–	–
O=c1c(O)c(-c2cccc(O)c2)oc2ccccc12	0.501 µM (active)	–	–	–	15.8 µM (active)	–	25.1 µM (active)	> 46 µM	15.8 µM (active)	inactive	inactive
CC(C)C[C@@H](CC(=O)N[C@@H](CCCN)CC(=O)N[C@@H]1CCCC[C@H]1C(=O)N[C@H](CC(=O)N[C@@H](CCC(=O)O)CC(=O)O)Cc1c[nH]c2ccccc12)NC(=O)[C@@H]1CNCC[C@H]1N	inactive	> 46 µM	inactive	inactive	inactive	inactive	inactive	–	–	–	–
COc1cc2c(cc1OC)-c1c(OC)c(OC)cc3ccnc(c13)C2=O	0.0794 µM (active)	–	inactive	–	–	–	–	> 46 µM	2.51 µM (active)	inactive	inactive
CC(C)[C@@H](CC(=O)N[C@@H]1CCNC[C@H]1C(=O)N[C@H](CC(=O)N[C@@H](CCC(=O)O)CC(=O)O)Cc1c[nH]c2ccccc12)NC(=O)C[C@H](Cc1ccccc1)NC(=O)[C@@H]1CCCC[C@H]1N	31.6 µM (active)	> 46 µM	inactive	inactive	inactive	inactive	inactive	–	–	–	–
CC(=O)[C@@H]1[C@H]2[C@@H](C(=O)[C@H]3OC[C@H]2O3)[C@@H]2C=Cc3ccccc3N12	31.6 µM (active)	–	–	inactive	–	–	5.01 µM (active)	> 46 µM	–	–	–
COc1ccc(-c2oc3cc(OC)c(OC(C)=O)c(OC)c3c(=O)c2OC)cc1OC(C)=O	12.6 µM (active)	–	–	–	–	inactive	inactive	> 46 µM	5.01 µM (active)	inactive	inactive
CC(C)[C@@H](CC(=O)N[C@@H]1CCNC[C@H]1C(=O)N[C@H](CC(=O)N[C@@H](CCC(=O)O)CC(=O)O)Cc1ccccc1)NC(=O)C[C@H](Cc1c[nH]c2ccccc12)NC(=O)[C@@H]1CCCC[C@H]1N	39.8 µM (active)	> 46 µM	inactive	inactive	inactive	inactive	inactive	–	–	–	–
NCCC[C@@H](CC(=O)N[C@@H]1CCNC[C@H]1C(=O)N[C@H](CC(=O)N[C@@H](CCC(=O)O)CC(=O)O)Cc1c[nH]c2ccccc12)NC(=O)C[C@H](Cc1c[nH]c2ccccc12)NC(=O)[C@@H]1CNCC[C@H]1N	inactive	> 46 µM	–	inactive	–	–	inactive	–	–	–	–
CC(C)[C@@H](CC(=O)N[C@@H]1CCCC[C@H]1C(=O)N[C@H](CC(=O)N[C@@H](CCC(=O)O)CC(=O)O)Cc1c[nH]c2ccccc12)NC(=O)C[C@H](CO)NC(=O)[C@@H]1CNCC[C@H]1N	inactive	> 46 µM	–	inactive	–	inactive	inactive	–	–	–	–
CC(C)C[C@@H](CC(=O)N[C@H](CC(=O)N[C@@H]1CCCC[C@H]1C(=O)N[C@H](CC(=O)N[C@@H](CCC(=O)O)CC(=O)O)CC(C)C)C(C)C)NC(=O)[C@@H]1CNCC[C@H]1N	inactive	> 46 µM	–	inactive	inactive	inactive	–	–	–	–	–
CC(C)C[C@@H](CC(=O)N[C@H](CC(=O)N[C@@H]1CCNC[C@H]1C(=O)N[C@H](CC(=O)N[C@@H](CCC(=O)O)CC(=O)O)Cc1c[nH]c2ccccc12)C(C)C)NC(=O)[C@@H]1CNCC[C@H]1N	inactive	> 46 µM	–	inactive	inactive	inactive	inactive	–	–	–	–
NCCC[C@@H](CC(=O)N[C@@H]1CCCC[C@H]1C(=O)N[C@H](CC(=O)N[C@@H](CCC(=O)O)CC(=O)O)Cc1c[nH]c2ccccc12)NC(=O)C[C@H](CO)NC(=O)[C@@H]1CCCC[C@H]1N	inactive	> 46 µM	inactive	inactive	–	inactive	inactive	–	–	–	–
CC(C)C[C@@H](CC(=O)N[C@@H](CCCN)CC(=O)N[C@@H]1CCCC[C@H]1C(=O)N[C@H](CC(=O)N[C@@H](CCC(=O)O)CC(=O)O)Cc1ccccc1)NC(=O)[C@@H]1CNCC[C@H]1N	25.1 µM (active)	> 46 µM	–	inactive	inactive	inactive	inactive	–	–	–	–
CC(C)C[C@@H](CC(=O)N[C@H](CC(=O)N[C@@H]1CCNC[C@H]1C(=O)N[C@H](CC(=O)N[C@@H](CCC(=O)O)CC(=O)O)CC(C)C)C(C)C)NC(=O)[C@@H]1CNCC[C@H]1N	inactive	> 46 µM	inactive	inactive	–	inactive	inactive	–	–	–	–
COc1cc(/C=C\C(=O)CC(=O)/C=C\c2ccc(O)c(OC)c2)ccc1O	15.8 µM (active)	> 46 µM	inactive	–	–	15.8 µM (active)	2.51 µM (active)	–	–	–	–
NCCC[C@@H](CC(=O)N[C@@H]1CCNC[C@H]1C(=O)N[C@H](CC(=O)N[C@@H](CCC(=O)O)CC(=O)O)Cc1c[nH]c2ccccc12)NC(=O)C[C@H](Cc1ccccc1)NC(=O)[C@@H]1CNCC[C@H]1N	31.6 µM (active)	> 46 µM	–	inactive	inactive	inactive	inactive	–	–	–	–
COC(=O)c1ccc(C#CC(NP(=O)(c2ccccc2)c2ccccc2)c2ccccc2)cc1 (configuration not stated)	20 µM (active)	–	inactive	–	–	–	–	–	–	–	–
